What follows are compounds tested on T1, PCTK3. Details: concentration: 1 μM, replicates: in singlicate; n = 1.
T1 construct: gene CDK18
In the case of CCn1c(-c2ccoc2)nc2cnccc21 [SB-733887], the “%Inh” value is reported as 1%. CCS(=O)c1ccc(-c2coc3ccc(-c4nnc(C)o4)cc23)cc1 (centres unmarked) was tested, and the “%Inh” value was 2%. With Nc1ncnc2c1ncn2-c1ccc(Cl)cc1 [AH2635] the “%Inh” value was 0%. O=c1cc(N2CCOCC2)nc2n(Cc3ccc(F)c(Cl)c3)ccn12 [GSK2297099] was tested, and the “%Inh” value was 2%. In the case of COc1ccc(CNC(=O)NC2CCN(c3ccnc(Nc4ccc(F)cc4)n3)C2)cc1 (centres unmarked) [GSK1379706], the “%Inh” value is reported as 39%. With COc1cc(Nc2ccnc3ccc(C(F)(F)F)cc23)cc(OC)c1OC [GW577382] the “%Inh” value was 7%. For O=C(Nc1n[nH]c2nc(-c3ccccc3)c(Br)cc12)C1CC1 [SB-708998], the “%Inh” value was 0%. Nc1n[nH]c2nnc(-c3ccccc3)c(-c3ccccc3)c12 [GW554060] was tested, and the “%Inh” value was 20%. For CCc1nc(-c2cccc(C)c2)c(-c2ccncc2)s1, the “%Inh” value was 2%. O=C(NCCNc1ccnc(Nc2ccc(F)cc2)n1)Nc1ccc2c(c1)OCO2 [GSK1379882] was tested, and the “%Inh” value was 0%. With Fc1cccc(CSc2nnc(-c3ccc4c(c3)CCO4)o2)c1 the “%Inh” value was 0%. With Cn1c(=O)c(F)c(Nc2ccc(I)cc2F)c2c(=O)n(OC[C@H](O)CO)cnc21 the “%Inh” value was 5%. COc1cc(Nc2nccc(N3CCC(NC(=O)C4COc5ccccc5O4)C3)n2)cc(OC)c1OC (centres unmarked) [GSK1379761] was tested, and the “%Inh” value was 10%. For CCC(=O)c1c(-c2ccccc2)c2cc(Cl)ccc2c(=O)n1Cc1cc(S(C)(=O)=O)n(CCC(C)(C)O)n1, the “%Inh” value was 13%. Nc1ncnc2c1ncn2-c1cccc(F)c1 [SKF-97560] was tested, and the “%Inh” value was 10%. In the case of CCCNC(=O)Nc1ccc(Oc2ncnc3ccn(C)c23)cc1, the “%Inh” value is reported as 0%. In the case of COc1ccc(Nc2nccc(N3CCC(NS(=O)(=O)c4ccc(NC(C)=O)cc4)C3)n2)cc1 (centres unmarked) [GSK1379729], the “%Inh” value is reported as 6%. For COc1cc2ncn(-c3cc(OCc4ccncc4Br)c(C(N)=O)s3)c2cc1OC [GW854278], the “%Inh” value was 5%. CN1C(=O)C(Nc2cc(Cl)c(O)c(Cl)c2)=C(c2ccc(Cl)cc2)C1=O [SB-404321] was tested, and the “%Inh” value was 0%. For CCC(=O)c1c(-c2ccccc2)c2cc(Cl)ccc2c(=O)n1Cc1cc(S(C)(=O)=O)n(CC(F)F)n1, the “%Inh” value was 0%. With O=C1NC(=O)C(c2ccccc2)=C1Nc1cccc(O)c1 [SB-390534] the “%Inh” value was 0%. In the case of Cc1cccc(-c2cc(-c3c[nH]nc3-c3ccccn3)ccn2)c1 [GW679395], the “%Inh” value is reported as 1%. Nc1nc(N)c2nc(-c3ccccc3)[nH]c2n1 [SKF-12778] was tested, and the “%Inh” value was 0%. In the case of COc1ccc(-n2cnc3c(N)ncnc32)cc1 [SKF-97236], the “%Inh” value is reported as 0%. For COc1cccc(-n2cnc3c(N)ncnc32)c1 [SKF-97416], the “%Inh” value was 6%. In the case of FC(F)(F)c1ccc(-c2ncn(CCCN3CCOCC3)c2-c2ccncc2)cc1 [SB-217780], the “%Inh” value is reported as 20%. Cc1nnc(-c2ccc3ncn(-c4ccc(S(C)=O)cc4)c3c2)o1 (centres unmarked) was tested, and the “%Inh” value was 14%. For COC(=O)c1c(-c2ccccc2)c2cc(Br)ccc2c(=O)n1Cc1ccc(NC(=O)CCC(=O)O)cc1, the “%Inh” value was 0%. Cl.c1ccc(Cn2cnc3cc(Nc4ncnc5ccccc45)ccc32)cc1 [GW272142] was tested, and the “%Inh” value was 29%. In the case of Cc1ccc(-c2ccc3c(ccc4sc5c(c43)NC[C@@H](C)N=C5N(C)C)n2)cn1, the “%Inh” value is reported as 9%. With CN1C(=O)C(Nc2ccccc2)=C(c2ccccc2)C1=O [SB-300079] the “%Inh” value was 12%. COc1cc2nccc(Nc3ccc(OCc4ccc(NC(C)=O)cc4)cc3)c2cc1OC.Cl [GW440135] was tested, and the “%Inh” value was 0%. For COc1cc2ncn(-c3cc(OCCCc4ccccc4)c(C(N)=O)s3)c2cc1OC [GSK205189], the “%Inh” value was 19%. Cc1nnc(-c2ccc(C)c(-c3ccc(C(=O)O)cc3)c2)o1 [GW608005] was tested, and the “%Inh” value was 2%. O=C(Nc1n[nH]c2cc(-c3ccccc3F)ccc12)C1CC1 [SB-733371] was tested, and the “%Inh” value was 0%. For CCC(=O)c1c(-c2ccccc2)c2cc(Cl)ccc2c(=O)n1Cc1cc(C(=O)NC2CC2)n(C)n1, the “%Inh” value was 0%. For CCC(=O)c1c(-c2ccccc2)c2cc(Cl)ccc2c(=O)n1Cc1ccc(C(=O)O)cc1, the “%Inh” value was 0%.

The compounds below were run on PDGFRA. Details: concentration: 1 μM, replicates: in singlicate; n = 1.
With CCn1c(-c2ccoc2)nc2cnccc21 [SB-733887] the “%Inh” value was 63%. With CCS(=O)c1ccc(-c2coc3ccc(-c4nnc(C)o4)cc23)cc1 (centres unmarked) the “%Inh” value was 0%. With Nc1ncnc2c1ncn2-c1ccc(Cl)cc1 [AH2635] the “%Inh” value was 38%. With O=c1cc(N2CCOCC2)nc2n(Cc3ccc(F)c(Cl)c3)ccn12 [GSK2297099] the “%Inh” value was 7%. With COc1ccc(CNC(=O)NC2CCN(c3ccnc(Nc4ccc(F)cc4)n3)C2)cc1 (centres unmarked) [GSK1379706] the “%Inh” value was 14%. In the case of COc1cc(Nc2ccnc3ccc(C(F)(F)F)cc23)cc(OC)c1OC [GW577382], the “%Inh” value is reported as 0%. In the case of O=C(Nc1n[nH]c2nc(-c3ccccc3)c(Br)cc12)C1CC1 [SB-708998], the “%Inh” value is reported as 20%. With Nc1n[nH]c2nnc(-c3ccccc3)c(-c3ccccc3)c12 [GW554060] the “%Inh” value was 0%. CCc1nc(-c2cccc(C)c2)c(-c2ccncc2)s1 was tested, and the “%Inh” value was 0%. O=C(NCCNc1ccnc(Nc2ccc(F)cc2)n1)Nc1ccc2c(c1)OCO2 [GSK1379882] was tested, and the “%Inh” value was 6%. For Fc1cccc(CSc2nnc(-c3ccc4c(c3)CCO4)o2)c1, the “%Inh” value was 26%. Cn1c(=O)c(F)c(Nc2ccc(I)cc2F)c2c(=O)n(OC[C@H](O)CO)cnc21 was tested, and the “%Inh” value was 0%. COc1cc(Nc2nccc(N3CCC(NC(=O)C4COc5ccccc5O4)C3)n2)cc(OC)c1OC (centres unmarked) [GSK1379761] was tested, and the “%Inh” value was 1%. With CCC(=O)c1c(-c2ccccc2)c2cc(Cl)ccc2c(=O)n1Cc1cc(S(C)(=O)=O)n(CCC(C)(C)O)n1 the “%Inh” value was 0%. In the case of Nc1ncnc2c1ncn2-c1cccc(F)c1 [SKF-97560], the “%Inh” value is reported as 43%. With CCCNC(=O)Nc1ccc(Oc2ncnc3ccn(C)c23)cc1 the “%Inh” value was 54%. COc1ccc(Nc2nccc(N3CCC(NS(=O)(=O)c4ccc(NC(C)=O)cc4)C3)n2)cc1 (centres unmarked) [GSK1379729] was tested, and the “%Inh” value was 23%. With COc1cc2ncn(-c3cc(OCc4ccncc4Br)c(C(N)=O)s3)c2cc1OC [GW854278] the “%Inh” value was 39%. With CN1C(=O)C(Nc2cc(Cl)c(O)c(Cl)c2)=C(c2ccc(Cl)cc2)C1=O [SB-404321] the “%Inh” value was 0%. With CCC(=O)c1c(-c2ccccc2)c2cc(Cl)ccc2c(=O)n1Cc1cc(S(C)(=O)=O)n(CC(F)F)n1 the “%Inh” value was 0%. O=C1NC(=O)C(c2ccccc2)=C1Nc1cccc(O)c1 [SB-390534] was tested, and the “%Inh” value was 0%. With Cc1cccc(-c2cc(-c3c[nH]nc3-c3ccccn3)ccn2)c1 [GW679395] the “%Inh” value was 0%. With Nc1nc(N)c2nc(-c3ccccc3)[nH]c2n1 [SKF-12778] the “%Inh” value was 0%. In the case of COc1ccc(-n2cnc3c(N)ncnc32)cc1 [SKF-97236], the “%Inh” value is reported as 63%. For COc1cccc(-n2cnc3c(N)ncnc32)c1 [SKF-97416], the “%Inh” value was 42%. In the case of FC(F)(F)c1ccc(-c2ncn(CCCN3CCOCC3)c2-c2ccncc2)cc1 [SB-217780], the “%Inh” value is reported as 34%. For Cc1nnc(-c2ccc3ncn(-c4ccc(S(C)=O)cc4)c3c2)o1 (centres unmarked), the “%Inh” value was 17%. COC(=O)c1c(-c2ccccc2)c2cc(Br)ccc2c(=O)n1Cc1ccc(NC(=O)CCC(=O)O)cc1 was tested, and the “%Inh” value was 16%. In the case of Cl.c1ccc(Cn2cnc3cc(Nc4ncnc5ccccc45)ccc32)cc1 [GW272142], the “%Inh” value is reported as 0%. In the case of Cc1ccc(-c2ccc3c(ccc4sc5c(c43)NC[C@@H](C)N=C5N(C)C)n2)cn1, the “%Inh” value is reported as 0%. CN1C(=O)C(Nc2ccccc2)=C(c2ccccc2)C1=O [SB-300079] was tested, and the “%Inh” value was 0%. With COc1cc2nccc(Nc3ccc(OCc4ccc(NC(C)=O)cc4)cc3)c2cc1OC.Cl [GW440135] the “%Inh” value was 93.1%. For COc1cc2ncn(-c3cc(OCCCc4ccccc4)c(C(N)=O)s3)c2cc1OC [GSK205189], the “%Inh” value was 0%. Cc1nnc(-c2ccc(C)c(-c3ccc(C(=O)O)cc3)c2)o1 [GW608005] was tested, and the “%Inh” value was 0%. O=C(Nc1n[nH]c2cc(-c3ccccc3F)ccc12)C1CC1 [SB-733371] was tested, and the “%Inh” value was 16%. In the case of CCC(=O)c1c(-c2ccccc2)c2cc(Cl)ccc2c(=O)n1Cc1cc(C(=O)NC2CC2)n(C)n1, the “%Inh” value is reported as 15%. For CCC(=O)c1c(-c2ccccc2)c2cc(Cl)ccc2c(=O)n1Cc1ccc(C(=O)O)cc1, the “%Inh” value was 19%.

— PMC5540273 (PLoS ONE, 2017)
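Further: KINOMEscan kinase panel screen.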
